We go through 40 targets from the supplement of paper PMC11001985.

UniProt P11717, sequence (P11717 whole entry): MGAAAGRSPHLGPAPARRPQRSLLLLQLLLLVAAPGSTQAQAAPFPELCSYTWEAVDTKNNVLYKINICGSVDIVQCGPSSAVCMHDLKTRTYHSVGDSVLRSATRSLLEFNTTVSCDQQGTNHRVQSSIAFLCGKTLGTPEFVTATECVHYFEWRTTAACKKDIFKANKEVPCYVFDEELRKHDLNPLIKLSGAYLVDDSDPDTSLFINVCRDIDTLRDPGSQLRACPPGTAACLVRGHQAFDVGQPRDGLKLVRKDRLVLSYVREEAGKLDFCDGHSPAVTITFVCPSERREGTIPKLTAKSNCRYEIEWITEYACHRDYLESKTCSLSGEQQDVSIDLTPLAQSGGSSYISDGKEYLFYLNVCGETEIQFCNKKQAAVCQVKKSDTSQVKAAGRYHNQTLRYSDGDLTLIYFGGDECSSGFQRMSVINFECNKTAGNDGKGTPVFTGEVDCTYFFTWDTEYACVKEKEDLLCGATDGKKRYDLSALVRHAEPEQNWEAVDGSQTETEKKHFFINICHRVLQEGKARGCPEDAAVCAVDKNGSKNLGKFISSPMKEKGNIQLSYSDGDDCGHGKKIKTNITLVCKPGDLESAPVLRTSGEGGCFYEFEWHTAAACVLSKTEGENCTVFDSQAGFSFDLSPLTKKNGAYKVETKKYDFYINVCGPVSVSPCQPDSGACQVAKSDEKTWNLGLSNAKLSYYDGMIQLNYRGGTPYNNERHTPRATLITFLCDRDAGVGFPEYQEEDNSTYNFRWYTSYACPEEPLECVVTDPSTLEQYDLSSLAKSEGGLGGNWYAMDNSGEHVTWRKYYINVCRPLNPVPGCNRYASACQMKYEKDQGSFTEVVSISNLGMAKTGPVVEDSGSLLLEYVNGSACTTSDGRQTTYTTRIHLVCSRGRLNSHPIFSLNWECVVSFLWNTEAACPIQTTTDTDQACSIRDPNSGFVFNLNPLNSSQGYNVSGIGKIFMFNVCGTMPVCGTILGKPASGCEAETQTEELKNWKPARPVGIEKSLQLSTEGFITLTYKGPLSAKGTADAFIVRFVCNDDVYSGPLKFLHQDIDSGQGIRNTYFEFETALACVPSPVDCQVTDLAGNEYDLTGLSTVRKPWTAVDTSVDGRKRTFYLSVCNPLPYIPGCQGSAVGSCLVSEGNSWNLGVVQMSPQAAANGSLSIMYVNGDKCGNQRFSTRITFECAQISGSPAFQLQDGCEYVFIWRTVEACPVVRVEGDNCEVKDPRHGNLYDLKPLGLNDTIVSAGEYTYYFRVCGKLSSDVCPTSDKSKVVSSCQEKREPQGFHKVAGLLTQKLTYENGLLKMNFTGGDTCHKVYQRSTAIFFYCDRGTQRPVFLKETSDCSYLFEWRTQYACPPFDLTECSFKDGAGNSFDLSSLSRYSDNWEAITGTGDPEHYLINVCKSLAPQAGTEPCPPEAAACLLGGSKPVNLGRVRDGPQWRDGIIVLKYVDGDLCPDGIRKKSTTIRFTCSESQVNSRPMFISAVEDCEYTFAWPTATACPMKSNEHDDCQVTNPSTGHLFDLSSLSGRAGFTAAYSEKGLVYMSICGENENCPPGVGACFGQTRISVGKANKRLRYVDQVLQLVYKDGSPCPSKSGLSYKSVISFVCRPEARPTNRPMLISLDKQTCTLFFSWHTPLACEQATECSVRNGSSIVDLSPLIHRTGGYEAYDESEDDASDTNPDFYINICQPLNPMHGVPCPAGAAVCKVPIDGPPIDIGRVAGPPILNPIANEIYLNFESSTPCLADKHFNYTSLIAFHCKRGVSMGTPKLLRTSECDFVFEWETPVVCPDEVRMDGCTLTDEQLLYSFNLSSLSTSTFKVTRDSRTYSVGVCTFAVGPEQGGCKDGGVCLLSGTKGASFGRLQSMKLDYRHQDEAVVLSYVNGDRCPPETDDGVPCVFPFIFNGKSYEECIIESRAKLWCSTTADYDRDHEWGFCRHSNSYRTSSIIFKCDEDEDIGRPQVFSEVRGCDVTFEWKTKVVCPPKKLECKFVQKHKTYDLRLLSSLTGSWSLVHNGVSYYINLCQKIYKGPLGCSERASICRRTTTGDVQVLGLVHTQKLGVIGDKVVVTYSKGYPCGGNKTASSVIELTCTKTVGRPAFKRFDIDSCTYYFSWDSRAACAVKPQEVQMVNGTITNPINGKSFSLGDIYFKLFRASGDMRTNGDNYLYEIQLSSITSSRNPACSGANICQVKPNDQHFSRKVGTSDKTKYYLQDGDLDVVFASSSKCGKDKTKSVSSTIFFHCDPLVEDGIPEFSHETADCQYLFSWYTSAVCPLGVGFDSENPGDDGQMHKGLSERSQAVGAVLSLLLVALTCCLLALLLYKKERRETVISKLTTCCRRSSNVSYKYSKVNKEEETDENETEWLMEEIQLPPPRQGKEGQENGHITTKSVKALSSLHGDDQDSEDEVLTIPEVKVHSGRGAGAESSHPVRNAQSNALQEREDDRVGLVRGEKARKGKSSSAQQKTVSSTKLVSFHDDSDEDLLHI
UniProt P07942, sequence (P07942 whole entry): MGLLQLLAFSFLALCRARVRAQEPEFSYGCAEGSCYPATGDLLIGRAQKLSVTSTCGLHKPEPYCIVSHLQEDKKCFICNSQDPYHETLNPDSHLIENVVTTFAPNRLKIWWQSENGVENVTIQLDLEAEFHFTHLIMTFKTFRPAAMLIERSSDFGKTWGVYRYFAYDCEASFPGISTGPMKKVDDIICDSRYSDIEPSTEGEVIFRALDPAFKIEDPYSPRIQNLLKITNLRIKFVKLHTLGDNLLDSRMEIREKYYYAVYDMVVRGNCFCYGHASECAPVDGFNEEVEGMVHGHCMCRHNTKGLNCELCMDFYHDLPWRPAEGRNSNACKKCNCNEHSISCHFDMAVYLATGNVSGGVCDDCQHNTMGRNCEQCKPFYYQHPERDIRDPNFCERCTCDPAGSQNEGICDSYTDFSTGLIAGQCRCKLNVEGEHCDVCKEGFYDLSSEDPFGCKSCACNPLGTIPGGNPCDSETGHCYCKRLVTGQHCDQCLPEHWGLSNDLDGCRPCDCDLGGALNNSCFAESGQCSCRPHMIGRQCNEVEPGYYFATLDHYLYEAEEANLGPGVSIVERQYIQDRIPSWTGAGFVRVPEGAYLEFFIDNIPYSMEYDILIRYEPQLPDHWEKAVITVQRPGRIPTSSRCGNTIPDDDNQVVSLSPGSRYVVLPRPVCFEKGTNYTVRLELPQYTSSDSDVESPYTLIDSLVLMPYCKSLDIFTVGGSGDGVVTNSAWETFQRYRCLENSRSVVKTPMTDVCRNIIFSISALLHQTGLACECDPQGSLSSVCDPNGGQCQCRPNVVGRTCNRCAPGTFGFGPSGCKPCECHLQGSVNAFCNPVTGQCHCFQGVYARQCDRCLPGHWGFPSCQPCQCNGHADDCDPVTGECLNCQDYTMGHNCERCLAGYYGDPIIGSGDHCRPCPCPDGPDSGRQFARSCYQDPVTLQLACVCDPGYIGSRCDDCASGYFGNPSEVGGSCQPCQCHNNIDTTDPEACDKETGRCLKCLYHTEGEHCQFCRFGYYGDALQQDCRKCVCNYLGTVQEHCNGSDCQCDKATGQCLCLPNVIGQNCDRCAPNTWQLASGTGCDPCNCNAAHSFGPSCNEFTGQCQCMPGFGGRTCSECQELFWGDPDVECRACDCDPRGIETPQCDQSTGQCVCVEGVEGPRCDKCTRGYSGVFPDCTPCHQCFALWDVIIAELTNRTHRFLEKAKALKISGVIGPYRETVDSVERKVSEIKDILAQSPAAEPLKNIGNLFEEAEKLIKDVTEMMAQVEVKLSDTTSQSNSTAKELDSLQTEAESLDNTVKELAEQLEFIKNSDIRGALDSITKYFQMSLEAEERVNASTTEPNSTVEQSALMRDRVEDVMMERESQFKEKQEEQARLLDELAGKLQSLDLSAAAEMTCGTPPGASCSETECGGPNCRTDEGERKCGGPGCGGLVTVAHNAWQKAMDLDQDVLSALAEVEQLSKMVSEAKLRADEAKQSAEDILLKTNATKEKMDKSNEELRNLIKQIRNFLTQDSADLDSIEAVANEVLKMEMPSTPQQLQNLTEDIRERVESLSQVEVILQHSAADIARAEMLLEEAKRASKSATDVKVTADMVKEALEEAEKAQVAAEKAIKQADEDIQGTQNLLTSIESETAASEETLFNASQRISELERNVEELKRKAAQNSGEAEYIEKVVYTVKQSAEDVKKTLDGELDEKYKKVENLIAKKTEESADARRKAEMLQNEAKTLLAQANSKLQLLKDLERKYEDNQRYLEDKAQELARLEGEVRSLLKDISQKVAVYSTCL
UniProt Q9UQ80, sequence (Q9UQ80 whole entry): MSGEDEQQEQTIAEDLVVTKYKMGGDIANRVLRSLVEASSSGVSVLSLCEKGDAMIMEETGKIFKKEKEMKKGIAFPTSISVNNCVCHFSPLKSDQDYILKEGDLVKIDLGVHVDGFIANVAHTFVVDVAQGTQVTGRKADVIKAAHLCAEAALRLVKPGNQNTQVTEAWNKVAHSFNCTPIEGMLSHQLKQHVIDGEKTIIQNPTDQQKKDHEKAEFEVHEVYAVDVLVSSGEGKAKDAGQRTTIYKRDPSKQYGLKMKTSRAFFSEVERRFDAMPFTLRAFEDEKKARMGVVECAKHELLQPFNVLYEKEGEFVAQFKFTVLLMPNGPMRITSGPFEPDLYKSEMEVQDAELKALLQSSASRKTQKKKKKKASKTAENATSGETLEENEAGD
UniProt P09651, sequence (P09651 whole entry): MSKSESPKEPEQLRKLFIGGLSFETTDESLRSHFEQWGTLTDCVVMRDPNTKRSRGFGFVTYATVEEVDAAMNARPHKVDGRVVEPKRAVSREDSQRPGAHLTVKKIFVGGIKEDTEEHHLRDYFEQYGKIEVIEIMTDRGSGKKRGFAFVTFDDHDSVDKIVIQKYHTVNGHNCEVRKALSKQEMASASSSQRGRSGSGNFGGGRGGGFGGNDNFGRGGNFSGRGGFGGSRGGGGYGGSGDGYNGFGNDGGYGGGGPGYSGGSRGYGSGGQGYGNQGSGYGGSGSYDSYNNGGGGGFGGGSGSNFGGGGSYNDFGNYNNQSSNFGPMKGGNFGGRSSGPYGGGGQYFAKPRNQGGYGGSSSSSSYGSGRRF

Compound in this experiment: C#CCNC(=O)CCSSCCC(=O)NCCc1ccc(C=O)c(C=O)c1
Kind of experiment: lysine labeling ratio R10:1 (500 µM / 50 µM probe), SILAC-ABPP in living cells; higher = lower intrinsic lysine reactivity toward the probe, active = 2 or less. Conditions: HeLa; probe concentrations 500 vs 50 µM. Here is the method:
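Living HeLa cells (SILAC light/heavy) in PBS at room temperature were labeled with 50 µM versus 500 µM of the lysine-reactive, reductant-cleavable probe OPA-S-S-alkyne (SILAC labeling time not stated). Probe-modified peptides were CuAAC-biotinylated, captured on neutravidin and eluted with DTT/IAA, then quantified by LC-MS/MS. R = median peptide ratio per lysine (500/50 µM), combined over 3 forward and 3 reverse SILAC replicates. Ratios are capped at 20; R < 2 = hyper-reactive.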
As for “IGF1R (lysine site: K469) (UniProt P08069)”, the “lysine labeling ratio R10:1” value was 3.98 (inactive).

As for UniProt P46781 (lysine site: K139), the “lysine labeling ratio R10:1” value is 3 (inactive).

As to “IGF2R (lysine site: K1924) (UniProt P11717)”, the “lysine labeling ratio R10:1” value was 3.04 (inactive).

Regarding “CELSR2 (lysine site: K2300) (UniProt Q9HCU4)”, the “lysine labeling ratio R10:1” value is 1.18 (active).

“AGRN (lysine site: K1934) (UniProt O00468)”: the “lysine labeling ratio R10:1” value was 2.08 (inactive).

With UniProt P23352 (lysine site: K279), the “lysine labeling ratio R10:1” value is 3.78 (inactive).

“CLTC (lysine site: K1264) (UniProt Q00610)”: the “lysine labeling ratio R10:1” value was 1.58 (active).

Take “TMED9 (lysine site: K160) (UniProt Q9BVK6)”: the “lysine labeling ratio R10:1” value is 5.13 (inactive).

On to “PA2G4 (lysine site: K287) (UniProt Q9UQ80)”, for which the “lysine labeling ratio R10:1” value was 0.997 (active).

Regarding UniProt P55145 (lysine site: K45), the “lysine labeling ratio R10:1” value is 4 (inactive).

Turning to “HSPA8 (lysine site: K159) (UniProt P11142)”, the “lysine labeling ratio R10:1” value was 5.07 (inactive).

In the case of “LRP1 (lysine site: K646) (UniProt Q07954)”, the “lysine labeling ratio R10:1” value is 1.92 (active).

For UniProt Q32P28 (lysine site: K437), the “lysine labeling ratio R10:1” value was 1.13 (active).

As to “CLU (lysine site: K322) (UniProt P10909)”, the “lysine labeling ratio R10:1” value is 1.38 (active).

For UniProt Q4KMG0 (lysine site: K149), the “lysine labeling ratio R10:1” value was 1.47 (active).

For the target “IGF2R (lysine site: K1230) (UniProt P11717)”, the “lysine labeling ratio R10:1” value is 1.74 (active).

“PTGFRN (lysine site: K579) (UniProt Q9P2B2)”: the “lysine labeling ratio R10:1” value is 2.67 (inactive).

Consider UniProt Q8WXD0 (lysine site: K130), for which the “lysine labeling ratio R10:1” value was 1.74 (active).

On to “SPTAN1 (lysine site: K229) (UniProt Q13813)”, for which the “lysine labeling ratio R10:1” value is 3.87 (inactive).

For UniProt P26639 (lysine site: K243), the “lysine labeling ratio R10:1” value was 3.1 (inactive).

In the case of UniProt Q92729 (lysine site: K440), the “lysine labeling ratio R10:1” value was 1.22 (active).

“HNRNPA1 (lysine site: K113) (UniProt P09651)”: the “lysine labeling ratio R10:1” value was 4.81 (inactive).

For “COPA (lysine site: K480) (UniProt P53621)”, the “lysine labeling ratio R10:1” value was 4.64 (inactive).

Turning to “MYH9 (lysine site: K860) (UniProt P35579)”, the “lysine labeling ratio R10:1” value is 2.67 (inactive).

In the case of “LRP1 (lysine site: K4230) (UniProt Q07954)”, the “lysine labeling ratio R10:1” value was 10.8 (inactive).

For the target UniProt Q15149 (lysine site: K4513), the “lysine labeling ratio R10:1” value is 1.42 (active).

On to PVR (lysine site: K90) (UniProt P15151), for which the “lysine labeling ratio R10:1” value is 3.33 (inactive).

On to UniProt Q9NP84 (lysine site: K48), for which the “lysine labeling ratio R10:1” value is 4.2 (inactive).

In the case of “LAMB1 (lysine site: K1370) (UniProt P07942)”, the “lysine labeling ratio R10:1” value is 1.61 (active).

Regarding “ITGAV (lysine site: K889) (UniProt P06756)”, the “lysine labeling ratio R10:1” value was 1.08 (active).

As to “PPT1 (lysine site: K174) (UniProt P50897)”, the “lysine labeling ratio R10:1” value was 1.29 (active).

Turning to “RPL5 (lysine site: K48) (UniProt P46777)”, the “lysine labeling ratio R10:1” value is 1.91 (active).

For “ARHGDIA (lysine site: K52) (UniProt P52565)”, the “lysine labeling ratio R10:1” value was 1.66 (active).

On to UniProt P07437 (lysine site: K58), for which the “lysine labeling ratio R10:1” value was 2.92 (inactive).

Take UniProt Q9UKX5 (lysine site: K223): the “lysine labeling ratio R10:1” value was 2.86 (inactive).

For the target “PAICS (lysine site: K304) (UniProt P22234)”, the “lysine labeling ratio R10:1” value is 4.39 (inactive).

As to “FLOT1 (lysine site: K54) (UniProt O75955)”, the “lysine labeling ratio R10:1” value is 0.737 (active).

For the target “NRP1 (lysine site: K407) (UniProt O14786)”, the “lysine labeling ratio R10:1” value was 3.76 (inactive).

“LAMB1 (lysine site: K1505) (UniProt P07942)”: the “lysine labeling ratio R10:1” value is 3.69 (inactive).

As to “FLNA (lysine site: K1375) (UniProt P21333)”, the “lysine labeling ratio R10:1” value was 2.93 (inactive).
